This is a sample that favours compounds with a hit; in the whole collection about 3.6% have one here.
3CLpro inhibitor: SARS-CoV 3CLpro protease inhibition | P0C6X7 | recombinant SARS-CoV 3CLpro, quenched FRET peptide cleavage | inhibition, % at 6 µM | hit rate 0.14% among 290,000; in the data active = inhibition above about 12%
BoNT-A LC inh2: blocks Botulinum neurotoxin A light chain protease; multiplex microsphere protease substrate cleavage, flow cytometry; inhibition, % at 10 µM; hit rate 0.17% among 360,000; also: plate controls were buffer without enzyme for full effect and enzyme alone for no effect
BoNT F protease: BoNT F light chain protease inhibition. Multiplex microsphere protease cleavage assay, flow cytometry. inhibition, % at 10 µM. hit rate 0.22% among 360,000. AID 588497; in the data active = inhibition above about 35%, passing the limit was not always enough; inconclusive = no clear call, values can overlap the other calls; also: plate controls were buffer without enzyme for full effect and enzyme alone for no effect
Anthrax LF inh2: inhibitors of Bacillus anthracis lethal factor protease; P15917; hit rate 0.12% among 360,000; inhibition, % at 10 µM; multiplex microsphere protease cleavage assay, LF; AID 588501; also: plate controls were buffer without enzyme for full effect and enzyme alone for no effect
Target sequence (P15917 whole entry, looked up): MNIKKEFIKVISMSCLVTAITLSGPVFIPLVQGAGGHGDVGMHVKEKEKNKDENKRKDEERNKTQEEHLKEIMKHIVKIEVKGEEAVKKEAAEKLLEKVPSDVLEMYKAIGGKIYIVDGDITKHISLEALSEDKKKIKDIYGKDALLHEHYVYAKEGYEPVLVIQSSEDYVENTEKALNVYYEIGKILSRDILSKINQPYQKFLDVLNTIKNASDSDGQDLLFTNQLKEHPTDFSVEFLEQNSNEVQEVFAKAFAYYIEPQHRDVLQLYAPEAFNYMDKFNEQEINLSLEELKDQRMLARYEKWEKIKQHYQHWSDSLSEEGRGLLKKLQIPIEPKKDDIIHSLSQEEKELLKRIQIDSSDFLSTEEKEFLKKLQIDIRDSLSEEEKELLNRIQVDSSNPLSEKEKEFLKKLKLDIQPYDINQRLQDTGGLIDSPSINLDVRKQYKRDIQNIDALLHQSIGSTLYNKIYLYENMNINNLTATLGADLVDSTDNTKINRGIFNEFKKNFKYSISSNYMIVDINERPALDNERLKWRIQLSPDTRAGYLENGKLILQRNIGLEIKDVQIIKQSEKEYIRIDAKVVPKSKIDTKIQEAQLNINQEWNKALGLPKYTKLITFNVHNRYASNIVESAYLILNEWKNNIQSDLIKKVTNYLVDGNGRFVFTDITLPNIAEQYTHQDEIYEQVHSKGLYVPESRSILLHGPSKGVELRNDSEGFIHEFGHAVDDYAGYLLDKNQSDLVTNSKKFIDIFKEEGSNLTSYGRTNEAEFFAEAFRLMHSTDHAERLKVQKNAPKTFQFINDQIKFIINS
Bead autofluor: counter-screen for toxin protease inhibitors: compound fluorescence; compound autofluorescence counterscreen, microsphere flow cytometry; hits give high values; fluorescence intensity (test concentration not listed); hit rate 3.1% among 360,000; AID 624483; in the data active = fluorescence intensity above about 16000; inconclusive = no clear call, values can overlap the other calls
BJeLR lethal: BJeLR cell viability loss; BJeLR (HRASV12) viability, CellTiter-Glo ATP luminescence, 48 h; inhibition, % (concentration not given with the values); hit rate 0.17% among 300,000; AID 1554; in the data active = inhibition above about 50%; inconclusive = no clear call, values can overlap the other calls
Starred values were filed as active, the others as inactive; i = inactive; ? = inconclusive; . = not tested or not shown. Rule as the data show it, unless noted: active = inhibition above about 30%; inconclusive = no clear call, values can overlap the other calls; inactive = below that.

SMILES | 3CLpro inhibitor | BoNT-A LC inh2 | BoNT F protease | Anthrax LF inh2 | Bead autofluor | BJeLR lethal
CSCCC(NC(=O)c1ccc(Cl)cc1Cl)C(=O)N(C)Cc1nc2ccccc2c(=O)[nH]1 (configuration not stated) | . | 0 | 3 | 2 | 4618 | .
Cc1cc(NC(=O)CSc2nnc(CNc3ccc(F)cc3)n2C2CCCCC2)no1 | 1 | 0 | 1 | -2 | 23158* | 8
CCc1ccc(CCC(=O)Nc2nnc(CC)s2)o1 | 3 | 0 | 2 | -2 | 16177* | -7
CCCN1C(=O)c2ccccc2NC1c1cc(OC)c(OC)c(OC)c1 (configuration not stated) | 4 | 1 | 2 | -2 | 4769 | -3
CCCCOc1ccc(-c2nc(=S)[nH][nH]2)cc1 | 3 | ? | 0 | -1 | 16673* | 9
O=C(/C=C/c1ccccc1[N+](=O)[O-])NCCCN1CCCC1=O | -2 | -3 | -7 | -5 | 4814 | 0
Cc1ccc(-c2noc(CCC(=O)NCC3CCCO3)n2)cc1 (configuration not stated) | 2 | 0 | -1 | -1 | 23346* | 6
Cc1ccc(N=C2NC(=O)/C(=C/c3cn(C)c4ccccc34)S2)cc1C | -4 | 5 | 2 | 5 | 3992 | .
CCN1CCCC1CNC(=O)c1cc2c(C)nc3ccccc3c2o1 (configuration not stated) | 2 | 7 | 9 | -6 | 17361* | -12
COc1nccc(-c2ccc(F)cc2)c1C#N | 4 | 1 | -4 | 0 | 2501 | -2
CC(C)(C)c1cc(NC(=O)C2(C)CCN2C(=O)c2ccccc2CCc2ccccc2)no1 (configuration not stated) | . | 0 | 0 | -8 | 3460 | .
Cc1cnc(C(=O)NC(Cc2ccccc2)c2ccccc2)cn1 (configuration not stated) | -1 | 1 | 6 | 1 | 5062 | -6
Cn1c(SCc2ccccc2)nc(C(F)(F)F)cc1=O | 0 | -1 | 3 | 13 | 4673 | -2
Cc1ccc(NC(=O)Cn2cccc2)c(Br)c1 | 1 | -1 | -2 | -2 | 23334* | 2
CCOc1ccc(N/C(C)=C/C(=O)c2ccc(C)o2)cc1 | -1 | 0 | 0 | -17 | 9417 | 2
C=C(C)CSc1nnc([C@@H](N)Cc2c[nH]c3ccccc23)o1 | -5 | ? | -6 | -2 | 19997* | -9
C/C=C/c1cccc(-c2nc(C(=O)N3CCN(C)CC3)cc3c2[C@@H](CCO)N(C(=O)NC(C)C)C3)c1 | . | -1 | -12 | -2 | 5893 | .
C=CCn1c(SCC(=O)Nc2ccccc2OC)nnc1-c1ccccn1 | 2 | -1 | -1 | -1 | 16901* | 0
CCn1c(SC/C=C/c2ccccc2)nnc1-c1cccs1 | 5 | -3 | -5 | 1 | 20863* | 3
CCCCN(C=O)c1c(CC)nc2c(OCC3CCCCC3)cccn12 | . | 0 | -6 | -8 | 3872 | .
COc1ccc(NC(=O)c2ccc(NC(=O)c3cccnc3)cc2)cc1 | . | 0 | 1 | 0 | 3732 | .
CCCCN1C(=O)CN(CCc2ccccc2)C(=O)C1c1ccc(OC)cc1 (configuration not stated) | -1 | -1 | 2 | -1 | 11074 | 0
Cc1cc2cc(CN(Cc3ccco3)S(=O)(=O)c3c(C)ccc4nsnc34)c(=O)[nH]c2cc1C | 3 | ? | -2 | 1 | 20470* | -3
CCn1c(CNC(=O)c2ccco2)nnc1SCC(=O)Nc1cc(C)c(C)cc1Br | -3 | ? | 0 | 1 | 22252* | 7
Cc1ccc2sc(N(CCCN(C)C)C(=O)c3ccc(S(=O)(=O)N4CCc5ccccc5C4)cc3)nc2c1C | . | -1 | 6 | 2 | 4525 | 6
SMILES | 3CLpro inhibitor | BoNT-A LC inh2 | BoNT F protease | Anthrax LF inh2 | Bead autofluor | BJeLR lethal
Cc1nc2ncnn2c(C)c1CCC(=O)Nc1csc(N)n1 | -3 | ? | 3 | -15 | 18816* | 0
Cc1nc2ccccc2c2oc(C(=O)NCCN3CCCCC3C)cc12 (configuration not stated) | -2 | -2 | -14 | -5 | 13061 | -4
CN(C)c1ccc(CN(C(=O)COc2ccc(F)cc2)C2CCS(=O)(=O)C2)cc1 (configuration not stated) | -2 | -3 | -1 | -4 | 20985* | 15
COc1cc2cc(CN(CCO)S(=O)(=O)c3ccccc3Cl)c(=O)[nH]c2cc1OC | 0 | ? | -2 | -2 | 16702* | 11
CCOC(=O)c1c(C)[nH]c(C)c1C(=O)CSc1nc2ccccc2[nH]1 | -4 | 0 | 6 | -3 | 10264 | -13
Cc1cc(NC(=O)c2nn(C)c(C)c2Br)no1 | -2 | -2 | 7 | 4 | 5588 | 4
CC(=O)CC(=O)Nc1ccc(Nc2ccccc2)cc1 | -1 | -2 | 4 | -5 | 10931 | 8
CCCc1cn(S(=O)(=O)c2ccc(OC)cc2OC)nc1N | 0 | -4 | -6 | -3 | 17146* | 3
COCC(=O)Nc1ccc(S(=O)(=O)Nc2onc(C)c2C)cc1 | . | 0 | -5 | 0 | 3538 | .
COc1ccccc1CN(Cc1ccco1)S(=O)(=O)c1ccc(-n2cnnn2)c(OC)c1 | 2 | -2 | -19 | -4 | 12155 | -5
Cc1nn(CC(O)c2ccccc2)c(C)c1Br (configuration not stated) | 0 | -2 | 0 | 0 | 21421* | 1
O=C(CN1CCC(c2nc3ccccc3[nH]2)CC1)Nc1ccc2c(c1)OCO2 | 2 | 4 | 3 | -5 | 21412* | .
Cc1ccc(S(=O)(=O)NC2(C(=O)O)CCCCC2)cc1 | 1 | -2 | -2 | -1 | 23381* | -5
O=C(CSc1nc2ccccc2c(=O)n1NC(=O)c1ccccc1)c1ccccc1 | 3 | 0 | 1 | -5 | 22548* | 2
COc1ccc(OC)c(S(=O)(=O)NC2CCCCC2)c1 | -6 | -2 | -2 | -2 | 22696* | 4
COc1cc(CNC2CCCCCC2)cc(OC)c1OC | 2 | 1 | 2 | 0 | 22719* | 5
O=C(O)c1cc2cc(Cl)ccc2oc1=O | -3 | 1 | 3 | -2 | 22395* | -5
COc1cc(C)ccc1OCCOCCOc1ccc(C)cc1[N+](=O)[O-] | 1 | -1 | -6 | -1 | 2601 | 8
CN(C)CCNC(=O)c1cc(Br)ccc1Cl | 6 | -1 | 0 | 0 | 21132* | -10
CC(=O)c1ccc(OC2(C)CCN(CCOc3ccc(C)cc3)C2)cc1 (configuration not stated) | . | 0 | -11 | -5 | 3050 | .
COc1ccc(C(=O)N2CCCC(c3nc(-c4ccc(OC)c(OC)c4)no3)C2)c(OC)c1 (configuration not stated) | -5 | 5 | 5 | -9 | 20939* | 11
CCOC(=O)CSc1nnc(-c2ccc(S(=O)(=O)N3CCOCC3)cc2)n1-c1ccccc1 | -5 | -1 | -6 | 1 | 4465 | 3
O=C(c1cccn2c(=O)c3cc(Cl)ccc3nc12)N1CCOCC1 | 0 | ? | 0 | -1 | 23073* | -12
CC(NC(=O)Cn1cnc([N+](=O)[O-])n1)c1ccccc1 (configuration not stated) | 3 | -3 | -56 | -3 | 4334 | 1
